Most compounds without a hit are left out; they make up all but 0.97% or so of the library.
CCT modulator: High-Throughput Screening for Modulators of Cytosolic Chaperonin Activity; actives 0.3% (n = 360,000); purified chaperonin ATPase assay, HTRF ADP detection, 30 min; activity change, % (no concentration beside the values), hits read low; in the data active = activity change below about -30%
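Enzyme 40 or 20 nM (batch-dependent) in Tris pH 7.4/KCl/MgCl2/DTT; cpd 76 uM single point; ATP 10 uM; 30 min 37 °C; Transcreener ADP HTRF detection, 30 min RT; ratio 665/615.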
CtBP-E1A blk: qHTS Assay for Inhibitors of the CtBP/E1A Interaction | CtBP / adenovirus E1A interaction (AlphaScreen) | AlphaScreen GST-E1A/His-CtBP binding, 1536-well; active compounds read low | activity change, % (test concentration not listed) | actives 0.49% (n = 340,000)
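Homogeneous bead-based format: GST-tagged E1A captured on glutathione donor beads, His-tagged CtBP on nickel acceptor beads; compounds precede bead addition by 2 h at 37 °C.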
Eya2 phos inh: qHTS Assay for Inhibitors of the Phosphatase Activity of Eya2; Protein phosphatase EYA2 (Homo sapiens), O00167; actives 0.006% (n = 330,000); recombinant Eya2, OMFP fluorescence dephosphorylation (OMFP is methylfluorescein phosphate); Potency, µM (titrated, usually from 76.9 µM), without a hit: at the top dose activity, negative = inhibition, most hits filed as inhibitors; active = well fitted inhibition curve with a large enough effect; inconclusive = small, poorly fitted or top-dose-only effect, or effect the other way; note: potency is the fitted concentration of half-maximal effect
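Eya2 protein (added as 0.2 uM solution) was preincubated with compound for 10 min at ambient temperature in 50 mM HEPES pH 7.5, 50 mM NaCl, 5 uM MgCl2, 0.05% BSA, 1 mM DTT. OMFP (added at 50 uM) then reacted 10 min; fluorescence read at 485/525 nm.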
PI4K2A inh: qHTS for small molecular inhibitors of PI4K2A; Phosphatidylinositol 4-kinase type 2-alpha (Homo sapiens), Q9BTU6; purified PI4K2A, ADP-Glo luminescence, 1 h; active compounds read low; activity change, negative = inhibition, % at 76.9 µM; actives 0.13% (n = 420,000); AID 1346378, 2018; in the data active = activity change below about -50%; inconclusive = mostly about -30% to -49%;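 note: -100% = wells without enzyme as full effect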
Target sequence (Q9BTU6 whole entry, looked up): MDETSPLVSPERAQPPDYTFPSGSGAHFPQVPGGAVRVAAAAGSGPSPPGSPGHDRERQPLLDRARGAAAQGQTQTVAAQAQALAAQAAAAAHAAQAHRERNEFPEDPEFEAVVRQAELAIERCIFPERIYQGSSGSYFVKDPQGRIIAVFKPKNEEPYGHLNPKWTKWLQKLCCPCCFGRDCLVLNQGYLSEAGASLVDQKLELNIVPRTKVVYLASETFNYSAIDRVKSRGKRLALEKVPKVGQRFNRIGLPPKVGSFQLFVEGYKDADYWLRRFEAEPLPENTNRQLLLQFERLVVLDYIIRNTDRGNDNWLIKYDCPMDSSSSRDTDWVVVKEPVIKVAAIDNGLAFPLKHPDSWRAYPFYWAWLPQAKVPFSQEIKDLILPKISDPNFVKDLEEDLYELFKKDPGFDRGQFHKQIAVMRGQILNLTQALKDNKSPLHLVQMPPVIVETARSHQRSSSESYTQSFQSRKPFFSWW
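Compounds are screened against recombinant PI4K2A using PI as substrate and ATP, the latter dispensed at 300 microM. Reactions run one hour at ambient temperature before ADP-Glo detection; full inhibition defined by wells lacking enzyme.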
Six1-Eya2 inh: qHTS Assay for Inhibitors of the Six1/Eya2 Interaction; AlphaScreen GST-Six1/His-Eya2 binding, biochemical; active compounds read low; actives 0.56% (n = 360,000); Homeobox protein SIX1 (Homo sapiens) + Protein phosphatase EYA2 (Homo sapiens), …; activity change, % (no concentration beside the values)
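GST-Six1 + His-Eya2 (5X stock: 250/500 nM); Tris pH 8.0, 300 mM NaCl, 0.05% BSA, 0.02% Tween 20; GSH donor/Ni acceptor beads; 1 h 37 °C dark; AlphaScreen readout.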
The depositor's hits bear a star. Cut-off read from the data, not from the text of the source, unless noted: active = activity change below about -65%; inconclusive = mostly about -30% to -63%; inactive = weaker than that. Unless noted, % is set by controls: 0 for no effect and ±100 for the full control effect.

Cc1nc2c3ccccc3nc(NNC(=O)CCC(=O)N3CCN(c4cccc(C(F)(F)F)c4)CC3)n2n1 was read as PI4K2A inh -2.
`Cc1cc(=O)[nH]c(N/N=C/c2ccc(-c3ccc(F)cc3)o2)n1` gave CCT modulator -1, CtBP-E1A blk -82*, Eya2 phos inh -8%, PI4K2A inh -17 and Six1-Eya2 inh -85*.
Screening Cc1ccc2nc(N)[nH]c(=O)c2c1Sc1ccncc1 returned PI4K2A inh 0.
O=C(CNC(=O)c1ccccc1Br)N/N=C/c1ccco1 was read as CCT modulator -4, CtBP-E1A blk 8, Eya2 phos inh 2%, PI4K2A inh -7 and Six1-Eya2 inh -1.
For CC1(c2ccccc2)NC(=O)N(CC(=O)NNC(=O)c2ccccc2)C1=O (configuration not stated) the results were CCT modulator -1, CtBP-E1A blk 1, Eya2 phos inh 5%, PI4K2A inh 0 and Six1-Eya2 inh 2.
O=C(CSc1nnc(-c2ccncc2)o1)Nc1cccc(F)c1 was read as CCT modulator -3, CtBP-E1A blk 7, Eya2 phos inh -22%, PI4K2A inh 1 and Six1-Eya2 inh -2.
Screening O=C(Nc1ccc(NC(=O)c2sc3ccccc3c2Cl)cc1Cl)c1ccco1 returned CCT modulator -33*, CtBP-E1A blk 16, Eya2 phos inh 10%, PI4K2A inh 0 and Six1-Eya2 inh 9.
Screening CC(C)Oc1ccc(/C=N/NC(=O)c2ccc(N(Cc3ccccc3)S(C)(=O)=O)cc2)cc1 returned CCT modulator 0, CtBP-E1A blk 6, Eya2 phos inh -6%, PI4K2A inh 0 and Six1-Eya2 inh 0.
CCOc1ccccc1NC(=O)CSc1nc2ccccc2nc1Cc1ccc(C)cc1 was read as PI4K2A inh 3.
`COc1cc(/C=N/Nc2nc(C)nc3c2cnn3-c2ccccc2)ccc1O` gave CCT modulator -1, CtBP-E1A blk -77*, Eya2 phos inh -6%, PI4K2A inh -7 and Six1-Eya2 inh -67*.
`N#C/C(=C\c1ccc(OC(=O)c2ccccn2)cc1)C(N)=O` gave CCT modulator -2, CtBP-E1A blk -4, Eya2 phos inh -20%, PI4K2A inh -3 and Six1-Eya2 inh -90*.
Screening CC(=NNC(=S)N1CCCC1)c1ccccn1 returned CCT modulator -2, CtBP-E1A blk -20, PI4K2A inh -12 and Six1-Eya2 inh inconclusive.
`Cc1cccc(NC(=O)c2ccc3nccnc3c2)n1` gave CCT modulator -50*, CtBP-E1A blk -10, Eya2 phos inh 3%, PI4K2A inh 0 and Six1-Eya2 inh -6.
N#Cc1ccsc1NC(=O)c1ccccn1 was read as CCT modulator 0, CtBP-E1A blk inconclusive, Eya2 phos inh 8%, PI4K2A inh 1 and Six1-Eya2 inh -67*.
For COc1cc(/C=N/Nc2cc(C)nc(NS(=O)(=O)c3ccccc3)n2)ccc1O the results were CCT modulator 0, CtBP-E1A blk -73*, Eya2 phos inh 16%, PI4K2A inh 1 and Six1-Eya2 inh -71*.
`Cc1ccc(NC(=O)CN2C(=O)N/C(=C/c3cccn3-c3ccc(C(=O)O)cc3)C2=O)cc1` gave CCT modulator 2, CtBP-E1A blk 12, Eya2 phos inh 0%, PI4K2A inh inconclusive and Six1-Eya2 inh -74*.
Cc1cc(C)c(S(=O)(=O)/N=C2\C=C(Nc3ccc(C(=O)O)cc3)C(=O)c3ccccc32)c(C)c1 was read as CCT modulator -2, CtBP-E1A blk -72*, Eya2 phos inh -28%, PI4K2A inh inconclusive and Six1-Eya2 inh inconclusive.
`O=C(Nc1nc(-c2ccco2)c(-c2ccco2)s1)C1CC(=O)N(c2ccc3c(c2)OCCO3)C1` (configuration not stated) gave CCT modulator 1, CtBP-E1A blk -7, Eya2 phos inh -18%, PI4K2A inh -56* and Six1-Eya2 inh inconclusive.
For CCN(CC)c1ccc(C(=C2C=CC(=[N+](CC)CC)C=C2)c2ccc(N(CC)CC)cc2)cc1 the results were CCT modulator -1, CtBP-E1A blk -90*, PI4K2A inh -71* and Six1-Eya2 inh -78*.
`O=C(COc1ccc(F)cc1)N/N=C/c1cccc2cccnc12` gave CCT modulator -2, CtBP-E1A blk -86*, PI4K2A inh 5 and Six1-Eya2 inh inconclusive.
For COC(=O)C1CN(Cc2cn(Cc3ccc(C)cc3)nn2)CCS(=O)(=O)N1Cc1ccc(F)cc1 (configuration not stated) the results were PI4K2A inh -1.
For Brc1ccc(-c2csc(N3CCCCC3)n2)cc1 the results were Eya2 phos inh -2%.
For O=C(CSc1nnc(COc2ccccc2)n1-c1ccc(Cl)cc1)Nc1ccccc1-c1ccccc1 the results were PI4K2A inh -2.
For COc1cc(SC#N)ccc1N=Cc1c(C)[nH]n(-c2ccc(C)cc2C)c1=O the results were CCT modulator 0, CtBP-E1A blk -19, PI4K2A inh -54* and Six1-Eya2 inh -30.
For COc1cc(S(=O)(=O)Nc2ccc(C)cc2)ccc1N=Cc1c(C)[nH]n(-c2ccc(C)cc2)c1=O the results were CCT modulator -1, CtBP-E1A blk -8, Eya2 phos inh 3%, PI4K2A inh -9 and Six1-Eya2 inh inconclusive.
For COc1ccc(-c2ccc3c(c2)S(=O)(=O)c2cccc(C(=O)N4CCN(c5ccccn5)CC4)c2C3=O)cc1OC the results were CCT modulator -32*, CtBP-E1A blk 2, PI4K2A inh -9 and Six1-Eya2 inh -19.
Screening C/C(=C1/SC(=S)N(CCC(=O)O)C1=O)c1ccc(O)cc1 returned CCT modulator -38*, CtBP-E1A blk -6, Eya2 phos inh -6%, PI4K2A inh -15 and Six1-Eya2 inh -14.
For O=C(CSc1nnc(-c2ccccc2)c(-c2ccccc2)n1)NCc1ccco1 the results were CCT modulator 0, CtBP-E1A blk -17, Eya2 phos inh 2%, PI4K2A inh -6 and Six1-Eya2 inh -20.
Screening COc1cc(NS(=O)(=O)c2ccc(Nc3nc(-c4ccccn4)cs3)cc2)nc(OC)n1 returned CCT modulator -7, CtBP-E1A blk -76*, Eya2 phos inh 3%, PI4K2A inh 0 and Six1-Eya2 inh -79*.
Nc1nonc1-n1nnc(C(=O)N/N=C/c2cc(Br)ccc2O)c1CNc1ccccc1 was read as CCT modulator 0, CtBP-E1A blk -3, Eya2 phos inh 0%, PI4K2A inh 3 and Six1-Eya2 inh 13.
For CCN(CC)CCn1c(O)c(N=O)c2ccccc21 the results were CCT modulator -1, CtBP-E1A blk 2, Eya2 phos inh 10%, PI4K2A inh 7 and Six1-Eya2 inh 3.
For CN(C)c1ccc(N=Nc2ccccc2Br)cc1 the results were CCT modulator -3, CtBP-E1A blk -90*, Eya2 phos inh 0%, PI4K2A inh -4 and Six1-Eya2 inh -87*.
For CCOc1cc(-c2cc(-c3ccc(C)cc3)nc(N)c2C#N)ccc1O the results were CCT modulator -1, CtBP-E1A blk -6, Eya2 phos inh -14%, PI4K2A inh -3 and Six1-Eya2 inh -15.
`CCCCN(CC)CCCNC(=O)c1cn(C)c2ccc(S(=O)(=O)N(C)C3CCCCC3)cc2c1=O` gave CCT modulator -3, Eya2 phos inh -3%, PI4K2A inh 3 and Six1-Eya2 inh 3.
